Measured values reported in the supplement of paper PMC4166925.
± gives the standard deviation of the averaged measurements. In all, about 33,000 sequences were measured (“E-score (dimensionless, -0.5 to 0.5)”: median about -0.046, highest 2% from about 0.36 on). The full list was thinned out, with the highest values kept by preference.

The sequences below were run on T1, SpTbr T-box DNA-binding domain (GST fusion) (assay: PBM E-score of 8-mer (E-score (dimensionless, -0.5 to 0.5)); Tbr is Tbrain of the sea star Patiria miniata (Pm) or the sea urchin Strongylocentrotus purpuratus (Sp); higher = stronger binding preference). Details: the construct has about 5 more residues each side.
T1 sequence: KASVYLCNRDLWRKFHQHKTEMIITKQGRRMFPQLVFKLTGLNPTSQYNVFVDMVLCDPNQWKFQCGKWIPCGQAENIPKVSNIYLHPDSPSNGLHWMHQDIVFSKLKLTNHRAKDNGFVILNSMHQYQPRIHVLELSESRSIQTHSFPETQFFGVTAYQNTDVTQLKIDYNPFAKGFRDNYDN
In short: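 Expression of GST-fused Tbr T-box DNA-binding domains, each holding the full T-box plus roughly five flanking residues, was carried out in BL21 E. coli at 20 °C, with purification by glutathione affinity chromatography. Universal Agilent arrays made double-stranded by primer extension were incubated with the protein at 200 nM in PBS (pH 7.5), then scanned and quantified. All ungapped 8-mers were scored from probe intensities, and each received an enrichment E-score from the Universal PBM Analysis Suite, averaged over duplicate arrays.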

| Sequence | PBM E-score of 8-mer |
| --- | --- |
| GACCTTGC | -0.153 ± 0.0056 |
| TCTGTTAA | 0.131 ± 0.02 |
| CCGTGAAA | 0.245 ± 0.022 |
| GCCACAGC | 0.00288 ± 0.017 |
| CACCAAGC | 0.129 ± 0.017 |
| AGTGTTTA | 0.245 ± 0.062 |
| CACAGGTA | 0.141 ± 0.0043 |
| AGTGTCTA | 0.17 ± 0.024 |
| GTCACACA | 0.409 ± 0.03 |
| CGATACCC | -0.00698 ± 0.068 |
| ACACCCCG | 0.35 ± 0.018 |
| CTGTCGCA | 0.235 ± 0.054 |
| CCTCGTAC | -0.22 ± 0.0077 |
| ATCAGGAC | -0.3 ± 0.086 |
| CTCTGACA | 0.233 ± 0.019 |
| CACTCACA | 0.377 ± 0.017 |
| GGTGACGA | 0.418 ± 0.018 |
| AATCACAG | 0.06 ± 0.051 |
| CCAGCACC | 0.216 ± 0.04 |
| ACTTAGAG | -0.0957 ± 0.015 |
| GACCTCTA | -0.234 ± 0.033 |
| CGGCCCAG | -0.2798 ± 0.0014 |
| TGCAAGAA | -0.0626 ± 0.014 |
| GGGCGCGA | 0.422 ± 0.031 |
| CAATCCTA | -0.0316 ± 0.041 |

| Sequence | PBM E-score of 8-mer |
| --- | --- |
| AATCACAC | 0.457 ± 0.011 |
| CCTATTCG | -0.116 ± 0.11 |
| AGGTGGCC | 0.075 ± 0.0048 |
| ATTGGTCC | -0.197 ± 0.039 |
| CGTGGTCC | -0.204 ± 0.045 |
| CACCTTTA | 0.414 ± 0.0042 |
| ACTTTCGC | 0.328 ± 0.038 |
| CAACTCTG | 0.225 ± 0.013 |
| AAACACCA | 0.238 ± 0.027 |
| CGGAAAAA | 0.019 ± 0.025 |
| AAACTATG | -0.131 ± 0.049 |
| CACACTTC | 0.4456 ± 0.0039 |
| GGGACACC | 0.226 ± 0.042 |
| GCGCGAGC | 0.298 ± 0.053 |
| GCTCATAC | -0.0299 ± 0.01 |
| AGTTGTCG | 0.293 ± 0.033 |
| AACCTGCC | -0.0535 ± 0.017 |
| CGGCGCCC | 0.0161 ± 0.043 |
| CCAAGAGC | -0.28 ± 0.06 |
| ATAACACC | 0.457 ± 0.0069 |
| AAAGGTGC | 0.414 ± 0.01 |
| AAGCGCGC | 0.0762 ± 0.0076 |
| CAACCCTG | 0.014 ± 0.024 |
| CTCTCCAC | 0.0528 ± 0.073 |
| AGAAGACT | -0.285 ± 0.046 |

| Sequence | PBM E-score of 8-mer |
| --- | --- |
| GGGCGTCA | 0.376 ± 0.017 |
| CCACACCC | 0.414 ± 0.024 |
| ATCAGATA | -0.0339 ± 0.043 |
| AGAGGTGC | 0.394 ± 0.014 |
| CCCGACAA | 0.154 ± 0.02 |
| GGTTATAC | 0.0871 ± 0.041 |
| AGTGGAGA | -0.0675 ± 0.13 |
| AGTCACGG | -0.193 ± 0.0098 |
| CAAATGAG | -0.158 ± 0.037 |
| CCCACCTC | 0.251 ± 0.043 |
| CAGTCCAC | 0.192 ± 0.026 |
| TCATTTAA | -0.193 ± 0.036 |
| CGCGCAAC | 0.173 ± 0.066 |
| ATATTAAA | -0.0775 ± 0.025 |
| CGTAGCCA | -0.196 ± 0.073 |
| AGCCTATC | -0.168 ± 0.1 |
| ATCGCGCC | 0.4021 ± 0.0011 |
| GCGTGTAA | 0.0697 ± 0.022 |
| CTCGCAGA | 0.0495 ± 0.024 |
| CAGTGTGA | 0.393 ± 0.0076 |
| CTTTGACA | 0.174 ± 0.035 |
| GTGTGTTA | 0.318 ± 0.021 |
| TCACCTGA | 0.3337 ± 0.0032 |
| AGCGAAAG | -0.123 ± 0.022 |
| CACCTACA | 0.371 ± 0.014 |

| Sequence | PBM E-score of 8-mer |
| --- | --- |
| AGCGCGAC | 0.253 ± 0.026 |
| CCAGCTTC | -0.142 ± 0.058 |
| AAGCGTGG | 0.179 ± 0.047 |
| CATAGAGA | -0.161 ± 0.012 |
| GTCGCAGA | -0.0708 ± 0.1 |
| CAGGTGTA | 0.358 ± 0.0037 |
| GACCTTCA | -0.0627 ± 0.081 |
| CTCCTCAG | -0.0357 ± 0.025 |
| ACCTCACA | 0.41113 ± 4.2e-05 |
| ATTTCACA | 0.4303 ± 0.0022 |
| AGGAAACT | -0.0834 ± 0.015 |
| TATGTCAA | 0.159 ± 0.0082 |
| AGGCCCGC | -0.15 ± 0.036 |
| CACACGTA | 0.356 ± 0.0042 |
| CGCGTTTA | 0.0979 ± 0.059 |
| ACACGTGG | 0.299 ± 0.02 |
| CACCTACG | 0.373 ± 0.0055 |
| GACCACTC | 0.0231 ± 0.029 |
| AAAGGTAC | -0.0923 ± 0.05 |
| GGAGCCCC | -0.206 ± 0.022 |
| CCGCGAGA | 0.224 ± 0.037 |
| CCGCGAAA | 0.32 ± 0.025 |
| GCATCCCA | -0.16 ± 0.063 |
| GCAGTGGA | -0.261 ± 0.065 |
| ACCAATGA | -0.0571 ± 0.11 |

| Sequence | PBM E-score of 8-mer |
| --- | --- |
| ACCCCCCT | -0.162 ± 0.03 |
| CCAACACA | 0.299 ± 0.017 |
| GGAGCGCC | 0.0178 ± 0.0015 |
| CTCCAAAC | -0.0591 ± 0.11 |
| CTGTAAAC | 0.132 ± 0.0059 |
| AAAGTAGC | -0.0267 ± 0.0034 |
| GGTCAACA | 0.114 ± 0.02 |
| CGGAGATA | 0.0372 ± 0.0019 |
| ATTCTGTG | -0.0566 ± 0.036 |
| TCTGACAA | -0.0245 ± 0.056 |
| CCTGGGAG | 0.0895 ± 0.0077 |
| AACACGTG | 0.36 ± 0.008 |
| ACGCGAAA | 0.138 ± 0.018 |
| GAGCAAGA | -0.187 ± 0.011 |
| ACACCTTC | 0.4746 ± 0.0017 |
| CCGTCAAC | 0.24 ± 0.021 |
| AAGTGTTA | 0.451 ± 0.00073 |
| CACACCTG | 0.479 ± 0.0072 |
| AATAGCAA | 0.151 ± 0.019 |
| AGGCGTGG | 0.321 ± 0.044 |
| CAACACTA | 0.264 ± 0.025 |
| ATGAGAAC | -0.0381 ± 0.053 |
| ACCTGTCG | 0.37 ± 0.011 |
| ACACCAAA | 0.315 ± 0.013 |
| CCGTACAA | -0.197 ± 0.0048 |

| Sequence | PBM E-score of 8-mer |
| --- | --- |
| AGGTGTAC | 0.294 ± 0.0088 |
| GCTCTCAC | 0.312 ± 0.028 |
| AACCCGTT | -0.0209 ± 0.077 |
| ACGTGGGG | -0.127 ± 0.012 |
| AAGAAGTA | -0.119 ± 0.082 |
| GGTGAGAC | 0.3819 ± 0.0012 |
| AGAAGTGA | 0.289 ± 0.014 |
| AACCACCC | -0.022 ± 0.044 |
| AAACGTGT | 0.368 ± 0.018 |
| CAGATCGA | -0.12 ± 0.014 |
| AGTGTCAG | 0.371 ± 0.0097 |
| CTGCGAAG | 0.2479 ± 0.0022 |
| AAACACCC | 0.1718 ± 0.0003 |
| AAAGTGAT | 0.205 ± 0.0065 |
| AGGTTTAA | -0.0723 ± 0.017 |
| CCGAGACG | -0.121 ± 0.015 |
| GAGCGCGA | 0.279 ± 0.053 |
| AGTCACAG | 0.0674 ± 0.028 |
| AGTGTTGA | 0.351 ± 0.006 |
| CGGTGTTA | 0.3373 ± 0.0021 |
| AATCAGTC | -0.0936 ± 0.015 |
| AGTTGCGA | 0.3999 ± 0.00081 |
| AAGTGTAA | 0.399 ± 0.018 |
| AGGTGACA | 0.469 ± 0.015 |
| CCCACACG | 0.15 ± 0.1 |

| Sequence | PBM E-score of 8-mer |
| --- | --- |
| CCGACACG | 0.253 ± 0.034 |
| AGGTGGGA | 0.433 ± 0.0055 |
| CTAACTAG | 0.0135 ± 0.086 |
| GCCGGATA | -0.321 ± 0.0046 |
| AAGTGTAG | 0.144 ± 0.0052 |
| ATCACAGG | 0.227 ± 0.05 |
| CGCACCTA | 0.43 ± 0.0064 |
| ACGCAGGC | -0.149 ± 0.011 |
| GCGTTCAC | 0.239 ± 0.011 |
| AGCACCGA | -0.094 ± 0.013 |
| CATGAAGC | -0.112 ± 0.013 |
| CCTCGCAG | 0.128 ± 0.0015 |
| CGGTAGCA | 0.276 ± 0.031 |
| CTGGTGTC | 0.312 ± 0.033 |
| AATTCAGC | -0.016 ± 0.024 |
| GTAGCGCA | -0.148 ± 0.091 |
| GGCGTGAC | 0.388 ± 0.0071 |
| CGCGAAAG | 0.387 ± 0.015 |
| ATGCCCAT | -0.184 ± 0.01 |
| AGGTGGAG | 0.158 ± 0.025 |
| CACTTGTC | 0.375 ± 0.012 |
| CAACCTGA | -0.0529 ± 0.059 |
